Results as given in PubChem BioAssay (Tox21).
A number with no mark means an inactive call. Inconclusive results are not listed. Entries that show only a call come without a potency. The source made the active and inactive calls. Unless noted, calls come from the whole dose curve; as a rule, active = well fitted curve in the direction sought with a large enough effect in the repeat runs; inconclusive = weak or mixed curves; inactive = no such curve, though single readings can be large; an effect the other way counts as inactive or inconclusive.

Assays:
[1] = A CellTox Green Cytotoxicity Assay to monitor cytotoxicity in HepG2 cells - 32 hour (AID 1224883); note: nearly all actives have a fitted effect of over 50% in size
How it was run: (§1)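 Real-time cytotoxicity: fluorescence of a cell-impermeant cyanine dye binding DNA of dead HepG2 cells, measured repeatedly (0–40 h) during compound exposure at 37 C. Cells seeded 600/well with reagent, dosed after 5 h.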

[2] = A CellTox Green Cytotoxicity Assay to monitor cytotoxicity in HEK293 cells - 8 hour (AID 1224884); note: nearly all actives have a fitted effect of over 35% in size
How it was run: (§2)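 Fluorescence from a DNA-binding dye excluded by viable cells was measured repeatedly in the same HEK293 wells (600 cells/well) during continuous compound exposure at 37 C. Each assay gives one read point: 0, 8, 16, 24, 32 or 40 h.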

[3] = qHTS RealTime-Glo MT Cell Viability Assay in HepG2 cells - 16 hour (AID 1224885); note: nearly all actives have a fitted effect of over 50% in size
How it was run: (§3)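 Cell number in HepG2 cultures estimated from NanoLuc luminescence generated by metabolic reduction of a prosubstrate by living cells. The homogeneous, nonlytic format allowed repeated reads at 0, 8, 16, 24, 32 and 40 h of compound exposure.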

[4] = qHTS RealTime-Glo MT Cell Viability Assay in HEK293 cells - 24 hour (AID 1224886); note: top concentration of the series differs between compounds; nearly all actives have a fitted effect of over 50% in size
How it was run: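 Homogeneous bioluminescent viability format in HEK293 cells (600 cells/well). Following 5 h at 37 C/5% CO2, 23 nL compound was pintooled; the signal was measured repeatedly during 40 h incubation.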

[5] = A CellTox Green Cytotoxicity Assay to monitor cytotoxicity in HEK293 cells - 16 hour (AID 1224888); note: nearly all actives have a fitted effect of over 35% in size
How it was run: as §2

[6] = qHTS RealTime-Glo MT Cell Viability Assay in HepG2 cells - 0 hour (AID 1224889); note: nearly all actives have a fitted effect of over 50% in size
How it was run: as §3

[7] = A CellTox Green Cytotoxicity Assay to monitor cytotoxicity in HepG2 cells - 8 hour (AID 1224890); note: nearly all actives have a fitted effect of over 45% in size
How it was run: as §1

[8] = qHTS assay to identify small molecule antagonists of the estrogen receptor alpha (ER-alpha) signaling pathway using the BG1 cell line in the presence of 0.1 nM 17-beta-estradiol - cell viability counter screen (AID 1259241); note: nearly all actives have a fitted effect of over 40% in size
How it was run: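 Cytotoxicity counter-screen: live-cell protease activity measured by fluorescence (30 min reagent step) in the same wells. Cells were VM7Luc4E2 with endogenous ER-alpha and ERE-driven luciferase, treated 22 hr at 37C alongside 0.1 nM 17beta-estradiol final.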

[9] = qHTS assay to identify small molecule antagonists of the androgen receptor (AR) signaling pathway using the MDA cell line in the presence of 0.5 nM R1881 - cell viability counter screen (AID 1259242); note: nearly all actives have a fitted effect of over 45% in size
How it was run: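 Live-cell protease activity was measured by CellTiter-Fluor fluorescence after 30 min. Before that, MDA-kb2 MMTV-luciferase cells had 16 hr at 37C without CO2, exposed to test compounds and 0.5 nM R1881 final.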

[10] = qHTS assay to identify small molecule HDAC inhibitors (AID 1259364); note: nearly all actives have a fitted effect of over 45% in size; note: potency is the fitted concentration of half-maximal effect
How it was run: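 Luminescence read after 30 min room-temperature HDAC-Glo incubation measures cellular class I/II HDAC activity. Compounds were applied for 2 hr at 37 C to HCT-116 wild-type cells seeded the day before.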

[11] = qHTS assay to identify small molecule HDAC inhibitors - cell viability counter screen (AID 1259365)
How it was run: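 CellTiter-Glo luminescence (30 min, room temperature) reported viability after a 2 h compound exposure at 37 C. Cells: wild-type HCT-116, 1,500 per well, seeded the night before.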

[12] = qHTS assay to identify small molecule agonists of the sonic hedgehog signaling (Shh) pathway - cell viability counter screen (AID 1259366); note: nearly all actives have a fitted effect of over 50% in size
How it was run: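 Cytotoxicity counter screen: CellTiter-Fluor reagent added after 23 h compound exposure, then 1 h at 37C and fluorescence read. Cells were 3T3 Gli1-Luc, seeded 2,000 per well and dosed 4 h post-plating.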

[13] = qHTS assay to identify small molecule antagonists of the sonic hedgehog signaling (Shh) pathway - cell viability counter screen (AID 1259367); note: nearly all actives have a fitted effect of over 55% in size
How it was run: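 Fluorescence read-out (CellTiter-Fluor, 1 hr at 37C) taken after 23 hr compound treatment of 3T3 Gli1-Luc cells stimulated with conditioned medium. Cells were seeded at 2,000 per well and pre-incubated 4 hr.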

[14] = qHTS assay to identify small molecule agonists of the sonic hedgehog signaling (Shh) pathway (AID 1259368; calls by dose curve;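 note: NIH/3T3-derived 3T3Gli1-Luc cells carrying a stable Gli1-driven firefly luciferase reporter; series mostly up to about 92 µM; nearly all actives have a fitted effect of over 15% in size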)
How it was run: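 Luminescence was read after 30 min at room temperature with luciferase reagent. Before that, 3T3Gli1-Luc cells (NIH/3T3 clone, stable Gli1-Luc reporter; 2,000/well) were exposed to compounds for 24 hr at 37C, 5% CO2, compounds being added 4 hr post-plating.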

[15] = qHTS RealTime-Glo MT Cell Viability Assay in HEK293 cells - 8 hour (AID 1224887)
How it was run: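 Luminescence, which tracks viable cell number through reduction of the prosubstrate to a NanoLuc substrate, was read over continuous 37 C culture. Cells (600/well) were premixed with reagent and rested 5 h before 23 nL of compound in DMSO was pinned.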

[16] = target: Estrogen receptor beta (Homo sapiens) (UniProt Q92731); assay: qHTS assay to identify small molecule agonists of the estrogen receptor beta (ER-beta) signaling pathway (AID 1259377; active = well fitted activation curve with a large enough effect in the signal ratio in the repeat runs, not every such curve was filed as active; the % refers to the signal ratio)
How it was run: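 Ratiometric beta-lactamase FRET read-out came after 2 h substrate loading at room temperature. It followed 16 h compound treatment at 37C of GripTite HEK293T cells carrying a UAS-bla reporter, plated in 2% charcoal-stripped FBS medium.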

[17] = qHTS assay to identify small molecule antagonists of the sonic hedgehog signaling (Shh) pathway (AID 1259369; calls by dose curve; note: nearly all actives have a fitted effect of over 45% in size; note: potency is the fitted concentration of half-maximal effect)
How it was run: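 Antagonist mode: compound added to 3T3 Gli1-Luc cells followed by conditioned-medium stimulation, 24 h at 37 C, 5% CO2. Inhibition taken as loss of Gli1-driven luciferase luminescence.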

[18] = target: Androgen receptor (Homo sapiens) (UniProt P10275); assay: qHTS assay to identify small molecule antagonists of the androgen receptor (AR) signaling pathway using the MDA cell line in the presence of 0.5 nM R1881 (AID 1259243); note: nearly all actives have a fitted effect of over 50% in size
How it was run: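 Luminescent reporter readout (ONE-Glo, 30 min, room temperature) after 16 hr co-treatment of MDA-kb2 cells with test compounds and 0.5 nM R1881 final, at 37C without CO2. The MMTV-driven luciferase responds to both AR and GR.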

[19] = target: Estrogen receptor (Homo sapiens) (UniProt P03372); assay: qHTS assay to identify small molecule antagonists of the estrogen receptor alpha (ER-alpha) signaling pathway using the BG1 cell line in the presence of 0.1 nM 17-beta-estradiol (AID 1259244); note: nearly all actives have a fitted effect of over 50% in size
How it was run: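 Luciferase luminescence (ONE-Glo, 30 min at room temperature) was read after 22 hr at 37C exposure to compounds plus 17beta-estradiol at 0.1 nM final. Cells were VM7Luc4E2 with endogenous ER-alpha and an ERE-driven luciferase, pre-cultured 5 days in hormone-depleted medium.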

[20] = qHTS assay to identify small molecule phospholipidosis (PLD) inducers (AID 1259344; active = well fitted curve in the direction sought with a large enough effect; an effect the other way counts as inactive or inconclusive)
How it was run: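 Read-out is LipidTOX Red fluorescence (ex 595/em 615) imaged in HepG2 cells after 24 h compound exposure at 37 C, with Hoechst nuclear counterstain (ex 352/em 461) allowing per-cell normalisation.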

Sequence of Estrogen receptor (Homo sapiens) (P03372 whole entry, looked up): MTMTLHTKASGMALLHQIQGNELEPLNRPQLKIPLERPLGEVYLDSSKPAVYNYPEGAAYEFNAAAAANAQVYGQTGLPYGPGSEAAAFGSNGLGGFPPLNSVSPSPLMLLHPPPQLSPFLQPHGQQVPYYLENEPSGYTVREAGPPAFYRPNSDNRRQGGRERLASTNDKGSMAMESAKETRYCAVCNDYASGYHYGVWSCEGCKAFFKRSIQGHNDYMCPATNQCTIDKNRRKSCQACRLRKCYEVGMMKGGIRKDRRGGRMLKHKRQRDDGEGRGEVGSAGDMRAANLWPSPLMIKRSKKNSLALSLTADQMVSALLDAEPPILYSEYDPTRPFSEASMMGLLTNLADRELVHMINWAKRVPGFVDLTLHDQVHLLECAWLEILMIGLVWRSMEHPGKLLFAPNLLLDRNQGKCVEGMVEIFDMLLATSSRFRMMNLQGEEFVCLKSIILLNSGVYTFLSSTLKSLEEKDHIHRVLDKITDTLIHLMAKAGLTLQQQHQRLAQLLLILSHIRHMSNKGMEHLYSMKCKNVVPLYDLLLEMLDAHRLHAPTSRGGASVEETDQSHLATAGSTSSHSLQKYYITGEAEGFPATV
Sequence of Estrogen receptor beta (Homo sapiens) (Q92731 whole entry, looked up): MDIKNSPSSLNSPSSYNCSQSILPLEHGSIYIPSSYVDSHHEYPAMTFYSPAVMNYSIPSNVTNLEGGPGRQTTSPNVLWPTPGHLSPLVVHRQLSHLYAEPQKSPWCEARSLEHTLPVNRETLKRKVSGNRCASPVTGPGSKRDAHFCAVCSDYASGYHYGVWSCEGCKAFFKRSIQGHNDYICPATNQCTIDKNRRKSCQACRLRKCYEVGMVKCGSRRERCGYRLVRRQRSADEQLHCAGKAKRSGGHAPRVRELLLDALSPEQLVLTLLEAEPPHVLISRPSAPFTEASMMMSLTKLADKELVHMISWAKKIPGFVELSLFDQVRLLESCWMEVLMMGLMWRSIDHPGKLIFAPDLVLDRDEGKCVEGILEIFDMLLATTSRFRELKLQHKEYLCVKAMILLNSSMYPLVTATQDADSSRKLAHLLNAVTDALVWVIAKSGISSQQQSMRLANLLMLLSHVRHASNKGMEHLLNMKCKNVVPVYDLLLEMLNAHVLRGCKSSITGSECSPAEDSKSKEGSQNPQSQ
Sequence of Androgen receptor (Homo sapiens) (P10275 whole entry, looked up): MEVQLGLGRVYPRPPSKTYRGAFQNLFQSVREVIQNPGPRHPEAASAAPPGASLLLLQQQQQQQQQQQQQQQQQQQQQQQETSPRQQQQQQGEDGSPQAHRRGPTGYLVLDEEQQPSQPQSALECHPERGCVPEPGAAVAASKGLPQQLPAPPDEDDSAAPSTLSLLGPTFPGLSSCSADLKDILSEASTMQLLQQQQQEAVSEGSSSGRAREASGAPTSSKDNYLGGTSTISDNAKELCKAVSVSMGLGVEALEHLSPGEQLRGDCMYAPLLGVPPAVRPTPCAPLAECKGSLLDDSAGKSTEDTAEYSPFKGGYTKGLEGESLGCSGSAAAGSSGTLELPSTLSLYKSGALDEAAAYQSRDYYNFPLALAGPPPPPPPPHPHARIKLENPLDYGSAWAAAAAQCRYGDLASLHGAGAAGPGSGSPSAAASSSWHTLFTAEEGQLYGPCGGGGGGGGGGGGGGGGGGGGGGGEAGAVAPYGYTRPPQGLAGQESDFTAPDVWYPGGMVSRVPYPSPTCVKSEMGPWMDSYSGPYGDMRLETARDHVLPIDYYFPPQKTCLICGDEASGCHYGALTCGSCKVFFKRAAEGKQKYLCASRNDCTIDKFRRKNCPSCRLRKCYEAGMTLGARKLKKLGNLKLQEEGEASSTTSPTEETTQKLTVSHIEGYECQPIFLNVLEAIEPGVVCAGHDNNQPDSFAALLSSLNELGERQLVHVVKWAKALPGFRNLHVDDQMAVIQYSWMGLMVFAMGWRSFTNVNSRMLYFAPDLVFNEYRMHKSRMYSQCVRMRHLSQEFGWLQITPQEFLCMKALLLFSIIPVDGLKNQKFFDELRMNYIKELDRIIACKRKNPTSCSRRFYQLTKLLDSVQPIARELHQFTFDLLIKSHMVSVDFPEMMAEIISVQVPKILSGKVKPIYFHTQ

SMILES	Potency [1]	Potency [2]	outcome [3]	Potency [4]	outcome [5]	Potency [6]	outcome [7]	Potency [8]	outcome [9]	Potency [10]	outcome [11]	Potency [12]	Potency [13]	outcome [14]	Potency [15]	Potency [16]	Potency [17]	Potency [18]	Potency [19]	outcome [20]
COc1ccc(Br)c(C)c1	inactive	inactive	inactive	inactive	inactive	inactive	inactive	inactive	inactive	inactive	inactive	inactive	inactive	inactive						
Cc1cccc2nccnc12	inactive	inactive	inactive	inactive		inactive	inactive	inactive		inactive	inactive	inactive	inactive	inactive	inactive	inactive				
CCCCCCCCSCC	inactive	inactive	inactive	inactive	inactive	inactive	inactive	inactive	inactive	inactive	inactive	inactive	inactive	inactive		inactive	inactive			
COCCc1ccc(OCC2CO2)cc1 (stereo unspecified)	inactive	inactive	inactive	inactive	inactive	inactive	inactive	inactive	inactive	inactive	inactive	inactive	inactive	inactive		inactive	inactive	inactive	inactive	
OC[C@H](Cc1cccc(O)c1)[C@H](CO)Cc1cccc(O)c1	inactive	inactive	inactive	inactive		inactive	inactive	inactive	inactive	inactive	inactive	inactive		inactive	inactive		62.6 µM (active)			
CCn1ccc(NS(=O)(=O)c2ccc(N)cc2)nc1=O	inactive	inactive	inactive	inactive		inactive	inactive	inactive	inactive	inactive	inactive	inactive	inactive	inactive	inactive	inactive	inactive			
O=C1CC(c2ccc(Cl)cc2)CC(=O)N1	inactive	inactive	inactive	inactive	inactive	inactive	inactive	inactive	inactive	inactive	inactive	inactive	inactive	inactive		inactive			inactive	
Cc1[nH]cnc1-c1ccc(Cl)cc1	inactive	inactive	inactive	inactive		inactive	inactive	inactive	inactive	inactive	inactive	inactive	inactive	inactive	inactive		inactive			
ClCCCl	inactive	inactive	inactive	inactive	inactive	inactive	inactive	inactive	inactive	inactive	inactive	inactive	inactive	inactive			inactive		inactive	
CC(COC(C)(C)C)OCCCO (stereo unspecified)	inactive	inactive	inactive	inactive		inactive	inactive	inactive	inactive	inactive	inactive	inactive	inactive	inactive	inactive	inactive				
O=S(=O)(O)c1cc(O)c2ccc(Nc3ccccc3)cc2c1	inactive	inactive	inactive	inactive			inactive	inactive	inactive	24.3 µM (active)	inactive	inactive	inactive	inactive	inactive	inactive	inactive		inactive	
COc1cc2c(cc1OC)[C@@H]1CC(=O)[C@@H](CC(C)C)CN1CC2	inactive	inactive	inactive	inactive		inactive	inactive	inactive	inactive	inactive	inactive	inactive		inactive	inactive	inactive				inactive
COc1ccc(-c2cc(=O)c3c(O)cc(O[C@@H]4O[C@H](CO[C@@H]5O[C@@H](C)[C@H](O)[C@@H](O)[C@H]5O)[C@@H](O)[C@H](O)[C@H]4O)cc3o2)cc1O	inactive	inactive	inactive	inactive	inactive	inactive	inactive	inactive	inactive	inactive	inactive	inactive	inactive	inactive		inactive	inactive			
c1ccc2nccnc2c1	inactive	inactive	inactive	inactive	inactive	inactive	inactive	inactive	inactive	inactive	inactive	inactive	inactive	inactive		inactive	inactive			
CCOC(=O)c1ccc(OC(=O)CCCCCN=C(N)N)cc1	inactive	inactive	inactive	inactive		inactive	inactive		inactive		inactive	inactive		inactive	inactive		inactive		inactive	inactive
